Assay outcomes deposited in PubChem by several laboratories.
Compounds with a hit are over-represented: about 0.5% of the library has one in this group of screens.
phage Ecoli inh: E. coli growth loss with phage present; inhibition, % at 11.9 µM; 360,000 compounds, 0.26% hits; growth absorbance; in the data active = inhibition above about 11%
E coli growth-1: bacterial growth inhibition, counter-screen for AddAB inhibitors. E. coli V3065 growth, OD600 absorbance, 18 h. inhibition, % at 11.9 µM. 330,000 compounds, 0.27% hits;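 active = inhibition above the campaign's mean inhibition across all tested compounds plus 3 SD, cut at about 9.9% in these data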;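 note: uninfected addAB+ strain grown without phage in ampicillin broth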
Tat export inh: inhibitors of E. coli Tat protein transport; inhibition, % at 10 µM; E. coli MC4100 TorA-mCherry Tat export, fluorescence; 340,000 compounds, 0.036% hits;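 active = mean replicate inhibition at least 50% and at least half of replicates individually reaching 50%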;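 note: exported cargo escapes ClpAP degradation while cytoplasmic cargo is degraded and loses fluorescence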
E coli growth-2: E. coli growth inhibition; Escherichia coli growth, OD600, 23 h; active compounds read low; OD600 absorbance (no concentration beside the values); 330,000 compounds, 0.21% hits;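 active = OD600 absorbance below the run mean of sample wells minus 3.6 SD, in any replicate, cut at about 0.56 in these data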
AddAB inh: less growth of phage-infected E. coli with AddAB; E. coli expressing H. pylori AddAB, absorbance growth; inhibition, % at 11.9 µM; 330,000 compounds, 0.29% hits; in the data active = inhibition above about 12%
AddAB confirm: confirmation screen: growth loss of phage-infected E. coli expressing H. pylori AddAB; 880 compounds, 64% hits; inhibition, % at 11.9 µM; AID 488942; shares compounds with AddAB inh; E. coli V3065 expressing H. pylori AddAB, T4 phage, OD; T4 phage with gene 2 nonsense mutations;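 active = mean inhibition above a set limit taken from the earlier primary screen, cut at about 13% in these data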;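 note: higher means less bacterial growth since AddAB block lets phage replicate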
RecBCD counter: AddAB counter-screen: growth loss of RecBCD+ E. coli infected with mutant T4 phage. E. coli V66 + mutant T4 phage, OD growth. inhibition, % at 11.9 µM. 880 compounds, 73% hits. AID 488955. shares compounds with AddAB inh;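 active = mean inhibition above the mean of solvent-only control wells plus 3 SD, cut at about 4% in these data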;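 note: optical density read after an 18 h incubation at 37 °C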
Bact viability: reduces bacterial viability, AddAB inhibitor counter-screen; shares compounds with AddAB inh; absorbance (AddAB counterscreen); inhibition, % at 11.9 µM; 880 compounds, 35% hits; in the data active = inhibition above about 25%
Each line names hits and unclear results; the compound was inactive in the other large screens (follow-up assays come after a bar, where shown).

Cc1ccc(OCC(=O)NN=Cc2cccnc2)cc1	none (no result: phage Ecoli inh, E coli growth-1, Tat export inh, AddAB inh)
CCOC(=O)CN=C1CC(C)(C)CC2=C1Sc1ncnc(N(C)C)c1N2	E coli growth-1 43, AddAB inh 20 (no result: phage Ecoli inh) | AddAB confirm inactive | RecBCD counter inactive | Bact viability inactive
O=C(CSc1ncnc2nc[nH]c12)c1ccc(Cl)cc1	AddAB inh 20 | AddAB confirm 17 | RecBCD counter inactive | Bact viability inactive
O=C(Nc1ccc([N+](=O)[O-])cc1)Nc1ccc(OC(F)F)c(Cl)c1	phage Ecoli inh 13, E coli growth-1 15, E coli growth-2 0.29, AddAB inh 15 | AddAB confirm 15 | RecBCD counter 17 | Bact viability inactive
O=C(Nc1ccc(N2CCCC2)c(Cl)c1)c1ccc([N+](=O)[O-])o1	none (no result: E coli growth-1, AddAB inh)
S=C(NCCCc1ccccc1)Nc1ccc(Cl)cc1	AddAB inh 12 | AddAB confirm inactive | RecBCD counter 12 | Bact viability inactive
COC(=O)Cn1cc(C(=O)c2ccco2)c2ccccc21	none
O=C(N/N=C/c1c(O)n(-c2ccccc2Cl)c(=O)c2ccccc12)c1cccnc1	none (no result: E coli growth-1, AddAB inh)
COc1ccc2[nH]c3c(c2c1)CCNC3c1ccc([N+](=O)[O-])o1 (configuration not stated)	E coli growth-1 10, AddAB inh 41 (no result: E coli growth-2) | AddAB confirm 14 | RecBCD counter inactive | Bact viability inactive
O=[N+]([O-])c1cnc(Sc2ccncn2)s1	E coli growth-1 12.4, E coli growth-2 0.434, AddAB inh 81.2 | AddAB confirm 98.5 | RecBCD counter 8.7 | Bact viability 35.1
O=C(N/N=C/c1ccc([N+](=O)[O-])o1)C(O)c1ccccc1 (configuration not stated)	E coli growth-1 15, AddAB inh 86 (no result: E coli growth-2) | AddAB confirm 96 | RecBCD counter 11 | Bact viability 29
CCCC(=O)Nc1ccc(C(=O)N/N=C/c2ccc([N+](=O)[O-])o2)cc1	E coli growth-1 22, AddAB inh 18 (no result: E coli growth-2) | AddAB confirm 100 | RecBCD counter 12 | Bact viability 28
Cc1cc(C(C)(C)C)cc(C)c1CC1=NCCN1	E coli growth-1 10.0, AddAB inh 14.3 | AddAB confirm 53.0 | RecBCD counter inactive | Bact viability inactive
CCOCCn1c(CN(C)Cc2ccccc2)nc2c1c(=O)n(C)c(=O)n2C	E coli growth-1 100, AddAB inh 100 | AddAB confirm inactive | RecBCD counter inactive | Bact viability inactive
c1ccc(-c2nnc(-c3ccccn3)nn2)nc1	none
CCn1cc(C(=O)NCc2ccncc2)c(=O)c2cc(F)c(N3CCN(C(=O)c4ccco4)CC3)cc21	E coli growth-1 92, E coli growth-2 0.071, AddAB inh 98 (no result: Tat export inh) | AddAB confirm 99 | RecBCD counter 8.0 | Bact viability 88
Cc1cc2ncn(N=Cc3ccc([N+](=O)[O-])o3)c2cc1C	none (no result: phage Ecoli inh, E coli growth-1, Tat export inh, AddAB inh)
Cc1ccccc1NC1=C/C(=N\S(=O)(=O)c2ccc(C(=O)O)cc2)c2ccccc2C1=O	none
CCOC(=O)C1C2COc3ccc(C)cc3C2N2C(=O)c3ccc(C)cc3NC(=O)[C@@]12C (some centres not stated)	none (no result: phage Ecoli inh, E coli growth-1, Tat export inh, AddAB inh)
CCn1cc(C(=O)NCc2ccccc2)c(=O)c2cc(F)c(N3CCN(C(=O)c4ccco4)CC3)cc21	none
O=C(CSc1ccc(-c2ccccc2)nn1)c1ccccc1	none
Cc1cc(C)nc(NN=Cc2ccccc2Cl)n1	none (no result: phage Ecoli inh, E coli growth-1, Tat export inh, AddAB inh)
CCCOc1ccccc1/C=N/Nc1ccnc(=O)[nH]1	E coli growth-1 21, AddAB inh 13 (no result: E coli growth-2) | AddAB confirm 100 | RecBCD counter inactive | Bact viability 68
COC(=O)c1ccc(Cl)cc1NC(=O)C=Cc1ccc(C)o1	none (no result: phage Ecoli inh, E coli growth-1, Tat export inh, AddAB inh)
O=C(NNC(=O)C1CCN(S(=O)(=O)c2ccccc2)CC1)c1ccccc1O	none
CCc1nnc(NN=Cc2ccc(N3CCC(C)CC3)c([N+](=O)[O-])c2)n1N	none (no result: phage Ecoli inh, E coli growth-1, Tat export inh, AddAB inh)
CC(=O)Nc1ccc(C2C(C)CCC3C(=O)N4C(CCC(C)C4c4ccc(NC(C)=O)cc4)C(=O)N32)cc1 (configuration not stated)	none (no result: phage Ecoli inh, E coli growth-1, Tat export inh, AddAB inh)
CCN(CC)CCCNC(=O)c1cn(CC)c2cc(N3CCN(C(=O)c4ccco4)CC3)c(F)cc2c1=O	E coli growth-1 98, E coli growth-2 0.065, AddAB inh 97 | AddAB confirm 100 | RecBCD counter 88 | Bact viability 101
Cn1c([N+](=O)[O-])cnc1COC(N)=O	E coli growth-1 17, AddAB inh 26 | AddAB confirm 79 | RecBCD counter 5.2 | Bact viability 57
CNCCC(Oc1cccc2ccccc12)c1cccs1 (configuration not stated)	none (no result: phage Ecoli inh, E coli growth-1, Tat export inh, AddAB inh)
O=C(NCCc1cccc(F)c1)C1CCC(=O)N(CCCc2ccccc2)C1 (configuration not stated)	none
Cc1ccc(NC(=O)CCC(=O)N/N=C/c2ccc([N+](=O)[O-])o2)cc1C	none (no result: E coli growth-2)
COc1ccc(N2CCN(C(=O)CSc3nnc4c(C)cc5c(C)cc(C)cc5n34)CC2)cc1	E coli growth-1 94.1, AddAB inh 96.3 | AddAB confirm inactive | RecBCD counter inactive | Bact viability inactive
COc1ccc(-n2c(Cc3cccn3C)nnc2SCC(=O)Nc2nc(C)cs2)cc1	AddAB inh 15 | AddAB confirm inactive | RecBCD counter inactive | Bact viability inactive
NS(=O)(=O)c1ccc(NNC(=O)c2ccccc2)cc1	none
O=[N+]([O-])c1ccc(N/N=C/c2ccc[nH]2)cc1	AddAB inh 12 (no result: E coli growth-2) | AddAB confirm 13 | RecBCD counter inactive | Bact viability inactive
O=C(NN1C(=O)CSC1=S)C(=O)NN1C(=O)CSC1=S	phage Ecoli inh 13, E coli growth-1 12, AddAB inh 12 | AddAB confirm 34 | RecBCD counter 16 | Bact viability 28
Cc1ccc(S(=O)(=O)N2C(c3cccs3)CC=C(C(=O)O)C2c2cccc(Cl)c2)cc1 (configuration not stated)	none (no result: phage Ecoli inh, E coli growth-1, Tat export inh, AddAB inh)
COc1ccc(Cc2nnc(NN)[nH]c2=O)cc1OC	E coli growth-1 93, E coli growth-2 0.081, AddAB inh 97 | AddAB confirm 99 | RecBCD counter 11 | Bact viability 97
CCC[C@@H](CN1CCC[C@H]1CN1C(N)=NC[C@H]1CC(C)C)N1C[C@@H]([C@H](C)CC)N(CCc2ccc(Cl)c(Cl)c2)C1=N	E coli growth-1 16, E coli growth-2 0.078, AddAB inh 13 | AddAB confirm inactive | RecBCD counter inactive | Bact viability inactive
COc1ccccc1NC(=O)CN(Cc1ccco1)C(=O)c1ccc(=O)[nH]c1	none
CC(CC(O)C1OC1(C)C)C1=C2CC(O)C3[C@@]4(C)CCC(=O)C(C)(C)C4CC[C@]3(C)[C@@]2(C)CC1 (some centres not stated)	none (no result: phage Ecoli inh, E coli growth-1, Tat export inh, AddAB inh)
CCOC(=O)c1c(C)nc(C)c2c(=O)oc3ccccc3c12	E coli growth-1 99.0, AddAB inh 98.0 | AddAB confirm inactive | RecBCD counter inactive | Bact viability inactive
CC(NC(=O)NC1CCCCC1)C(c1cccs1)N1CCN(C)CC1 (configuration not stated)	AddAB inh 85 | AddAB confirm inactive | RecBCD counter inactive | Bact viability inactive
